Assay results: paper PMC5540273 (PLoS ONE, 2017)

Assays:
Conditions in all cases: concentration: 1 μM, replicates: in singlicate; n = 1
RIPK2 = test system: RIPK2
RIPK4 = test system: RIPK4
RIPK5 = test system: RIPK5
ROCK1 = test system: ROCK1
ROCK2 = test system: ROCK2
ROS1 = test system: ROS1
[1] = test system: RPS6KA4(Kin.Dom.1-N-terminal)
[2] = test system: RPS6KA4(Kin.Dom.2-C-terminal)
[3] = test system: RPS6KA5(Kin.Dom.1-N-terminal)
[4] = test system: RPS6KA5(Kin.Dom.2-C-terminal)
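Also: KINOMEscan kinase panel screen.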

SMILES	%Inh (RIPK2)	%Inh (RIPK4)	%Inh (RIPK5)	%Inh (ROCK1)	%Inh (ROCK2)	%Inh (ROS1)	%Inh [1]	%Inh [2]	%Inh [3]	%Inh [4]
Cc1cc(Nc2nc(-c3cccc(C)n3)nc3ccccc23)ccn1 [GW872411]	14%	0%	0%	27%	0%	0%	2%	0%	0%	16%
COC(=O)c1c(-c2ccccc2)c2cc(Br)ccc2c(=O)n1Cc1ccc(NC(=O)CCC(=O)O)cc1	12%	20%	21%	8%	0%	0%	0%	9%	23%	0%
CN1C(=O)C(Nc2ccccc2)=C(c2ccccc2)C1=O [SB-300079]	0%	5%	25%	7%	43%	0%	8%	0%	0%	9%
Cc1ccc(Oc2ccc(Nc3ncnc4cc[nH]c34)cc2C)cn1	8%	36%	14%	0%	0%	11%	0%	1%	16%	2%
FC(F)(F)c1ccc(-c2ncn(CCCN3CCOCC3)c2-c2ccncc2)cc1 [SB-217780]	0%	61%	0%	27%	0%	0%	1%	11%	0%	0%
Nc1nc(-c2ccccc2F)c(-c2ccnc3ccccc23)s1 [GW560459]	98%	0%	0%	14%	24%	4%	3%	0%	10%	1%
Fc1cccc(CSc2nnc(-c3ccc4c(c3)CCO4)o2)c1	12%	0%	0%	12%	0%	0%	0%	4%	16%	9%
CCC(=O)c1c(-c2ccccc2)c2cc(Cl)ccc2c(=O)n1Cc1ccc(C(=O)O)cc1	0%	0%	5%	0%	0%	0%	0%	7%	0%	0%
COc1ccc(-c2coc3ccc(-c4nnc(SCc5cccc(C#N)c5)o4)cc23)cc1	12%	16%	12%	0%	24%	18%	0%	13%	29%	0%
COc1cc(Nc2ccnc3ccc(C(F)(F)F)cc23)cc(OC)c1OC [GW577382]	64%	1%	0%	0%	15%	9%	10%	0%	6%	13%
CCS(=O)c1ccc(-c2coc3ccc(-c4nnc(C)o4)cc23)cc1 (stereo not shown)	0%	7%	0%	0%	28%	15%	24%	11%	2%	0%
Cc1nnc(-c2ccc3ncn(-c4ccc(S(C)=O)cc4)c3c2)o1 (stereo not shown)	19%	0%	0%	0%	16%	0%	0%	0%	3%	4%
Nc1ncnc2c1ncn2-c1cccc2ccccc12 [SKF-97184]	7%	8%	5%	67%	0%	0%	10%	0%	10%	2%
COc1ccc(-c2cc3c(C)nc(N)nc3n([C@H]3CC[C@H](O)CC3)c2=O)cn1	0%	0%	0%	0%	0%	0%	5%	0%	0%	0%
CCc1nc(-c2cccc(C)c2)c(-c2ccncc2)s1	76%	7%	0%	0%	0%	11%	2%	0%	0%	18%
O=C(Nc1ccc2c(c1)OCO2)NC1CCN(c2ccnc(NCc3ccc(F)cc3)n2)CC1 [GSK1379859]	10%	0%	10%	74%	47%	0%	13%	0%	9%	0%
CC(C)(C)c1ccc(C(=O)Nc2cn3cc(-c4ccccc4)ccc3n2)cc1	16%	0%	2%	0%	63%	0%	6%	0%	0%	18%

SMILES	%Inh (RIPK2)	%Inh (RIPK4)	%Inh (RIPK5)	%Inh (ROCK1)	%Inh (ROCK2)	%Inh (ROS1)	%Inh [1]	%Inh [2]	%Inh [3]	%Inh [4]
COc1cc2ncn(-c3cc(OCCCc4ccccc4)c(C(N)=O)s3)c2cc1OC [GSK205189]	20%	0%	0%	0%	0%	13%	5%	0%	0%	0%
COc1cccc(-n2cnc3c(N)ncnc32)c1 [SKF-97416]	1%	43%	18%	66%	60%	0%	19%	7%	0%	0%
Cl.NS(=O)(=O)c1cccc(Nc2cc(-c3ccc(F)cc3)n[nH]2)c1 [GW824645]	0%	15%	22%	0%	18%	11%	17%	0%	0%	3%
Nc1n[nH]c2ncc(-c3ccccc3)cc12 [SB-517081]	18%	19%	5%	14%	2%	0%	7%	0%	41%	25%
Cc1cccc(-c2cc(-c3c[nH]nc3-c3ccccn3)ccn2)c1 [GW679395]	36%	12%	6%	0%	10%	0%	1%	0%	0%	37%
C[C@@H]1CC[C@H](C(=O)NC2CCCCC2)CN1c1cc(-c2ccc3c(N)n[nH]c3c2)nc(N)n1 [GSK2291363]	5%	29%	0%	94.4%	93.1%	28%	5%	0%	32%	0%
COc1cccc(C2=C(N(C)c3ccccc3)C(=O)NC2=O)c1 [SB-334865]	17%	19%	0%	0%	12%	0%	8%	0%	20%	0%
CCn1c(-c2ccoc2)nc2cnccc21 [SB-733887]	6%	30%	0%	0%	23%	0%	0%	0%	9%	0%
COc1cc(OC)cc(-c2cc3cnc(N)nc3nc2NC(=O)NC(C)(C)C)c1	0%	0%	0%	0%	0%	0%	16%	0%	5%	0%
COc1cc(Nc2nccc(N3CCC(NC(=O)C4COc5ccccc5O4)C3)n2)cc(OC)c1OC (stereo not shown) [GSK1379761]	0%	0%	0%	26%	37%	54%	0%	0%	0%	0%
Cc1c(Cn2c(C)nn3c(=O)cc(N4CCO[C@H](C)C4)nc23)cccc1C(F)(F)F [GSK2373690]	4%	0%	0%	7%	0%	4%	16%	0%	27%	15%
Cn1c(=O)c(F)c(Nc2ccc(I)cc2F)c2c(=O)n(OC[C@H](O)CO)cnc21	15%	3%	0%	0%	0%	0%	25%	0%	0%	9%
CCC(=O)c1c(-c2ccccc2)c2cc(Cl)ccc2c(=O)n1Cc1cc(S(C)(=O)=O)n(CC(F)F)n1	2%	0%	18%	0%	0%	0%	0%	0%	0%	0%
CCCC(=O)Nc1n[nH]c2ncc(-c3cccc4ccccc34)cc12 [SB-642057]	28%	36%	10%	0%	3%	0%	14%	0%	16%	0%
COc1cc2ncn(-c3cc(OCc4ccc(S(C)(=O)=O)cc4)c(C(N)=O)s3)c2cc1OC [GW869979]	0%	35%	3%	45%	32%	0%	0%	38%	0%	14%
Nc1nccc2scc(-c3ccc4c(c3)CCN4C(=O)Cc3ccccc3)c12 [GSK2576924]	58%	3%	12%	0%	38%	18%	13%	0%	25%	14%
O=C1NC(=O)C(c2ccccc2)=C1Nc1cccc(O)c1 [SB-390534]	8%	1%	26%	0%	0%	24%	0%	7%	0%	0%
